# Source: PubChem BioAssay (EPA / NIEHS)
# Records with an inconclusive call do not appear. Activity calls are given as the source filed them. Rule for the calls, unless noted: active = hit-call score of the fitted dose curve at least 0.9, where 1 is the maximum; inactive = score below 0.9.
# Tests used:
# [1] = ATG_TAL_CIS: Attagene CIS-FACTORIAL HepG2 Assay for human TAL Basal Promoter (AID 2282966); conditions: HepG2 Attagene cis-factorial TAL promoter reporter; actives raise or lower the signal;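 note: background control endpoint measuring basal TAL promoter reporter mRNA not a specific factor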
# How it was run: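 HepG2 cells were transiently transfected with promoter-driven multiplexed reporter units and dosed for 24 h. Reporter mRNA was measured by RT-PCR with capillary electrophoresis fluorescence; bidirectional fits used DMSO as baseline, serving as a background control.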
# [2] = ATG_VDRE_CIS: Attagene CIS-FACTORIAL HepG2 Assay for human Vitamin D Receptor Element (VDRE) (AID 2282968); conditions: HepG2 VDRE cis-reporter transcription, actives raise or lower the signal
# How it was run: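 RT-PCR/CE readout of reporter mRNA; HepG2, transient transfection, 24 h dosing; DMSO baseline; bidirectional analysis.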
# [3] = target: Nuclear receptor subfamily 1 group I member 3 (Homo sapiens) (UniProt Q14994); assay: ATG_CAR_TRANS: Attagene TRANS-FACTORIAL HepG2 Assay for human Constitutive Androstane Receptor (CAR) (AID 2282969; active = hit-call score of the fitted dose curve at least 0.9, where 1 is the maximum;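 note: activators raise reporter mRNA above DMSO so AC50 marks induction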); conditions: HepG2 Attagene TRANS-FACTORIAL CAR reporter
# How it was run: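 HepG2 cells transiently transfected with multiplexed GAL4-UAS reporter units expressing chimeric NR-Gal4 proteins; compound exposure 24 h. Reporter mRNA measured by RT-PCR, 6-FAM labelling, HpaI digestion and capillary electrophoresis; gain-of-signal fitted against DMSO baseline.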
# [4] = target: X-box-binding protein 1 (Homo sapiens) (UniProt P17861); assay: ATG_Xbp1_CIS: Attagene CIS-FACTORIAL HepG2 Assay for human X-box Binding Protein 1 (XBP1) (AID 2282972); conditions: HepG2 XBP1 cis-element reporter, Attagene multiplex; actives raise or lower the signal
# How it was run: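 HepG2, transient MRTU transfection (cis-promoter driven), 24 h compound exposure. Total RNA → oligo(dT) RT → PCR → 6-FAM labeling → HpaI cut → CE. Bidirectional fit vs DMSO.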
# [5] = ATG_M_19_TRANS: Attagene TRANS-FACTORIAL HepG2 Assay for M19 Transcription Factor (Internal Marker) (AID 2282974; active = hit-call score of the fitted dose curve at least 0.9, where 1 is the maximum); conditions: HepG2 Attagene TRANS-FACTORIAL M19 internal marker reporter
# How it was run: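 Using RT-PCR and capillary electrophoresis, reporter mRNA from transiently transfected human HepG2 cells was quantified following 24 h exposure; activity was fitted in the positive direction against DMSO.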
# [6] = target: Estrogen receptor (Homo sapiens) (UniProt P03372); assay: ATG_ERa_TRANS: Attagene TRANS-FACTORIAL HepG2 Assay for human Estrogen Receptor alpha (ERa) (AID 2282970; active = hit-call score of the fitted dose curve at least 0.9, where 1 is the maximum); conditions: HepG2 Attagene TRANS ERa GAL4 reporter, mRNA
# How it was run: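 HepG2 cells transiently transfected with multiplexed GAL4-UAS reporter units; ERa activity read via exogenous chimeric NR-Gal4 protein. After 24 hour compound exposure, reporter mRNA measured by RT-PCR with 6-FAM labelling and capillary electrophoresis; gain-of-signal fitted relative to DMSO.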
# [7] = target: Steroid hormone receptor ERR1 (Homo sapiens) (UniProt P11474); assay: ATG_ERRa_TRANS: Attagene TRANS-FACTORIAL HepG2 Assay for human Estrogen-Related Receptor alpha (ERRa) (AID 2282971; active = hit-call score of the fitted dose curve at least 0.9, where 1 is the maximum); conditions: HepG2 Attagene TRANS reporter, ERRa transactivation
# How it was run: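 HepG2 cells transiently transfected with multiplexed GAL4-UAS reporter units reading chimeric ERRa-Gal4 activity; 24 h compound exposure. Reporter mRNA measured by RT-PCR, 6-FAM labelling, HpaI digest and capillary electrophoresis; gain of signal fitted versus DMSO baseline.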
# [8] = target: Estrogen-related receptor gamma (Homo sapiens) (UniProt P62508); assay: ATG_ERRg_TRANS: Attagene TRANS-FACTORIAL HepG2 Assay for human Estrogen-Related Receptor gamma (ERRg) (AID 2282977; active = hit-call score of the fitted dose curve at least 0.9, where 1 is the maximum;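 note: hits increase reporter signal over DMSO so potencies reflect activators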); conditions: HepG2 Attagene TRANS reporter, ERRg transactivation
# How it was run: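 HepG2 cells transiently transfected with multiplexed GAL4-UAS reporter units driven by chimeric NR-Gal4 proteins; 24 h exposure. Reporter mRNA quantified by RT-PCR, fluorescent labelling, HpaI digestion and capillary electrophoresis; gain of signal vs DMSO.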
# [9] = ATG_GAL4_TRANS: Attagene TRANS-FACTORIAL HepG2 Assay for GAL4 (Internal Marker) (AID 2282976; active = hit-call score of the fitted dose curve at least 0.9, where 1 is the maximum); conditions: HepG2 Attagene TRANS GAL4 internal marker reporter
# How it was run: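 HepG2 cells transiently transfected with multiplexed GAL4-UAS reporter constructs were dosed for 24 h. Reporter mRNA was measured by RT-PCR, 6-FAM primer extension, HpaI digestion and capillary electrophoresis, and gain of signal was fitted relative to DMSO.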
# X-box-binding protein 1 (Homo sapiens), sequence (P17861 whole entry, looked up): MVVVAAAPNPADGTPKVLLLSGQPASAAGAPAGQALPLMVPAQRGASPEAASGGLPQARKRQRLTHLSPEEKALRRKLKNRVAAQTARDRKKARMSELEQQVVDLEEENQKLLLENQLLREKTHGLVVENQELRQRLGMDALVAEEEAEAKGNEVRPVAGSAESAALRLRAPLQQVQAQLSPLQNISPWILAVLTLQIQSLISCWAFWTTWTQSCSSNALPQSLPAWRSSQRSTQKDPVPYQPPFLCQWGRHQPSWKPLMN
# Nuclear receptor subfamily 1 group I member 3 (Homo sapiens), sequence (Q14994 whole entry, looked up, the tested form may be a part): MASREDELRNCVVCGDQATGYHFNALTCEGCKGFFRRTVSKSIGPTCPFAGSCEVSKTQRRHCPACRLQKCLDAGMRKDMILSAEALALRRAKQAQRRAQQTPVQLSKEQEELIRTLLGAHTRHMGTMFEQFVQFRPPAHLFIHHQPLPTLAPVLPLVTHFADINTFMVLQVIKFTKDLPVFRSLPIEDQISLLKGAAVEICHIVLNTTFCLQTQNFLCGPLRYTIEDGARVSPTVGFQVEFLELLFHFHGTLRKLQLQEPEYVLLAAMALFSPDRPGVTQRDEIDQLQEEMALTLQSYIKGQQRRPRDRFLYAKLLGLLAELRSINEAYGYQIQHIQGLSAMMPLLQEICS
# Estrogen-related receptor gamma (Homo sapiens), sequence (P62508 whole entry, looked up, the tested form may be a part): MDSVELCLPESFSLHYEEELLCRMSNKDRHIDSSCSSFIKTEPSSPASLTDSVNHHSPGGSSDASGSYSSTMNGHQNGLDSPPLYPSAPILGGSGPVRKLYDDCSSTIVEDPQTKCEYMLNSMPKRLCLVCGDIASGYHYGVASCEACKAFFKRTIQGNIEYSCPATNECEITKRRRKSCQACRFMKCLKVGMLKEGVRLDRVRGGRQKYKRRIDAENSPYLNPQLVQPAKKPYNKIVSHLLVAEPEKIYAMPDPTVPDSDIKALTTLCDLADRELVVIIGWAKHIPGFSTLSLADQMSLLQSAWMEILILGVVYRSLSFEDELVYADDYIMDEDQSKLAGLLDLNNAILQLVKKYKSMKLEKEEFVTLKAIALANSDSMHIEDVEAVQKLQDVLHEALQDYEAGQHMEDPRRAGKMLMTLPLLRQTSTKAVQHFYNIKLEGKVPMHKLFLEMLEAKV
# Estrogen receptor (Homo sapiens), sequence (P03372 whole entry, looked up, the tested form may be a part): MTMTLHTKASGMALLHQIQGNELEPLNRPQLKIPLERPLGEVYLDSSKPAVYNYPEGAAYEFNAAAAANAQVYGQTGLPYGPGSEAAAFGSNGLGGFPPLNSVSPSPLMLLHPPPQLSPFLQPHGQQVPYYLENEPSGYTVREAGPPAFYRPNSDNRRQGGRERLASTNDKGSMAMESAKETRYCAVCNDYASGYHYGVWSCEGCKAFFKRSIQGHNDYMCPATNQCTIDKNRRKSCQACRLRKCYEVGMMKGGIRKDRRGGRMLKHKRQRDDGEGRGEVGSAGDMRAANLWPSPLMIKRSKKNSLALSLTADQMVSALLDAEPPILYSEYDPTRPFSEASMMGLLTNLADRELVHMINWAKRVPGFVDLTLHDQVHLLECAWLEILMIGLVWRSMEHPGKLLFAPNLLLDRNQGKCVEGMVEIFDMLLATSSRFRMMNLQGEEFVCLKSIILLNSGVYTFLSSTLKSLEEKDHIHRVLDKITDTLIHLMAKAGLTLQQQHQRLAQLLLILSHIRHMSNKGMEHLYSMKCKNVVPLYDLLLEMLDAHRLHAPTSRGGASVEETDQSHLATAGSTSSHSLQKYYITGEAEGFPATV
# Steroid hormone receptor ERR1 (Homo sapiens), sequence (P11474 whole entry, looked up, the tested form may be a part): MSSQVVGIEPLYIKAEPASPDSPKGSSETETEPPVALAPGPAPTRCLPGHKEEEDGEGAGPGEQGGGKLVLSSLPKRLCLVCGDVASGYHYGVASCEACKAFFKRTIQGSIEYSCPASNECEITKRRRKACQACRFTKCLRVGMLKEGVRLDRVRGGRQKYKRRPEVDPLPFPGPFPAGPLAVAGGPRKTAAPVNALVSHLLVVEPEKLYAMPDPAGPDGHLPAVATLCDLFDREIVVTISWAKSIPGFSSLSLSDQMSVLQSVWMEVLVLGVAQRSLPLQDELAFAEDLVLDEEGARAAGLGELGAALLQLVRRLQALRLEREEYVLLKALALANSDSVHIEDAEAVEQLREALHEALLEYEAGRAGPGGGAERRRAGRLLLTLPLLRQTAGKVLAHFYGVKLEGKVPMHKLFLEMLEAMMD
smiles,measurement,setting,value
Oc1ccccc1O,outcome,[1],inactive
same,AC50,[2],27.5 µM (active)
same,outcome,[3],inactive
same,AC50,[4],35.7 µM (active)
same,outcome,[5],inactive
COC(=O)CCC(=O)OC,outcome,[1],inactive
same,outcome,[2],inactive
same,outcome,[3],inactive
same,outcome,[6],inactive
same,outcome,[4],inactive
same,outcome,[5],inactive
CC(=O)S[C@H](C(=O)N[C@H]1Cc2ccccc2[C@H]2CCC[C@@H](C(=O)O)N2C1=O)C(C)C,outcome,[1],inactive
same,outcome,[2],inactive
same,outcome,[3],inactive
same,outcome,[7],inactive
same,outcome,[4],inactive
same,outcome,[5],inactive
same,outcome,[8],inactive
Cc1ccc(-c2cc(C(F)(F)F)nn2-c2ccc(S(N)(=O)=O)cc2)cc1,outcome,[1],inactive
same,outcome,[6],inactive
same,outcome,[4],inactive
same,outcome,[8],inactive
CCc1cc(C2=C(C(=O)O)N(c3ccccc3C(F)(F)F)S(=O)(=O)c3ccccc32)cc2c1OCO2,outcome,[1],inactive
same,AC50,[2],11.8 µM (active)
same,outcome,[4],inactive
same,outcome,[9],inactive
CN(C)C(=O)NC1(c2ccccc2)CCN(CCC[C@]2(c3ccc(Cl)c(Cl)c3)CCCN(C(=O)c3ccccc3)C2)CC1,outcome,[1],inactive
same,AC50,[2],2.75 µM (active)
same,AC50,[4],4.69 µM (active)
same,outcome,[5],inactive
CN(C)CCCN(C)CCCN(C)C,outcome,[1],inactive
same,outcome,[6],inactive
same,outcome,[4],inactive
same,outcome,[5],inactive
CN(C)CCCN1c2ccccc2Sc2ccc(Cl)cc21,outcome,[1],inactive
same,AC50,[2],11.1 µM (active)
same,outcome,[4],inactive
CC(C)(O)c1ccc(CNC(=O)c2cccnc2Oc2ccc(F)cc2)cc1,outcome,[1],inactive
same,outcome,[3],inactive
same,outcome,[7],inactive
same,outcome,[4],inactive
same,outcome,[5],inactive
same,outcome,[9],inactive
Cn1cnc2c1c(=O)[nH]c(=O)n2C,outcome,[1],inactive
same,outcome,[2],inactive
same,outcome,[4],inactive
same,outcome,[9],inactive
CCCCC(CC)COP(=O)(OCC(CC)CCCC)OCC(CC)CCCC (configuration not stated),outcome,[1],inactive
same,AC50,[2],0.61 µM (active)
same,outcome,[4],inactive
same,outcome,[9],inactive
S=c1[nH]c2ccccc2s1,outcome,[1],inactive
same,outcome,[2],inactive
same,outcome,[3],inactive
same,outcome,[4],inactive
same,outcome,[9],inactive
same,outcome,[8],inactive
CCCCCCCCCCCCCCOS(=O)(=O)O,outcome,[1],inactive
same,outcome,[2],inactive
same,outcome,[4],inactive
Cc1occc(=O)c1O,outcome,[1],inactive
same,outcome,[2],inactive
same,outcome,[4],inactive
same,outcome,[5],inactive
same,outcome,[9],inactive
CC(C)(C)c1ccccc1,outcome,[1],inactive
same,outcome,[2],inactive
same,outcome,[3],inactive
same,outcome,[4],inactive
same,outcome,[8],inactive
Oc1ccc(O)cc1,outcome,[1],inactive
same,outcome,[2],inactive
same,AC50,[6],59.9 µM (active)
same,AC50,[4],114 µM (active)
C/C=C/c1ccc(OC)cc1,outcome,[1],inactive
same,outcome,[4],inactive
same,outcome,[5],inactive
CCC(C)N(C)C(=O)c1cc2ccccc2c(-c2ccccc2Cl)n1 (configuration not stated),outcome,[1],inactive
same,AC50,[2],1.54 µM (active)
same,outcome,[6],inactive
same,outcome,[4],inactive
same,outcome,[5],inactive
CC(=O)O,outcome,[1],inactive
same,outcome,[4],inactive
same,outcome,[5],inactive
CC(C)OC(=O)C(C)(C)Oc1ccc(C(=O)c2ccc(Cl)cc2)cc1,outcome,[1],inactive
same,AC50,[2],27.6 µM (active)
same,AC50,[6],27.1 µM (active)
same,AC50,[4],54.4 µM (active)
same,outcome,[9],inactive
C=CCCCCCCCCCCCC,outcome,[1],inactive
same,outcome,[2],inactive
same,outcome,[3],inactive
same,outcome,[4],inactive
same,outcome,[5],inactive
CC(=O)OCC(COC(C)=O)OC(C)=O,outcome,[1],inactive
same,outcome,[2],inactive
same,outcome,[4],inactive
same,outcome,[8],inactive
CC(=O)[C@@]1(O)CC[C@H]2[C@@H]3CCC4=CC(=O)CC[C@]4(C)[C@H]3CC[C@@]21C,outcome,[1],inactive
same,outcome,[2],inactive
same,outcome,[4],inactive
same,outcome,[5],inactive
same,outcome,[9],inactive
O=C1O[C@H]([C@H](O)CO)C(O)=C1O,outcome,[1],inactive
same,outcome,[4],inactive
same,outcome,[5],inactive
same,outcome,[9],inactive
CC(N)=O,outcome,[1],inactive
same,outcome,[4],inactive
same,outcome,[9],inactive
Nc1nc(=S)c2[nH]cnc2[nH]1,outcome,[1],inactive
same,outcome,[3],inactive
same,outcome,[6],inactive
same,outcome,[4],inactive
O=C(O)CN(CC(=O)O)CC(=O)O,outcome,[1],inactive
same,outcome,[2],inactive
same,outcome,[3],inactive
same,outcome,[4],inactive
same,outcome,[8],inactive
O=NO,outcome,[1],inactive
same,outcome,[2],inactive
same,outcome,[3],inactive
same,outcome,[4],inactive
same,outcome,[9],inactive
C=CCc1ccc(OC)c(OC)c1,outcome,[1],inactive
same,outcome,[2],inactive
same,outcome,[4],inactive
same,outcome,[5],inactive
Nc1nc(Cl)nc2c1ncn2[C@H]1C[C@H](O)[C@@H](CO)O1,outcome,[1],inactive
same,outcome,[2],inactive
same,outcome,[4],inactive
Cc1cc(Cc2ccc(N)c(C)c2)ccc1N,outcome,[1],inactive
same,outcome,[3],inactive
same,outcome,[4],inactive
same,outcome,[5],inactive
same,outcome,[9],inactive
c1ccc2occc2c1,outcome,[1],inactive
same,outcome,[2],inactive
same,outcome,[3],inactive
same,outcome,[4],inactive
same,outcome,[8],inactive
